From PubChem BioAssay
Rows were chosen to be rich in hits. Some 0.41% of all compounds tested hit in one or more screens of this group.
GLA inh pH 4.5: blocks human alpha-galactosidase A at pH 4.5; 230,000 tested, under 10 active; activity change, negative = inhibition, % at 105 µM; P06280; purified enzyme, 4-MU-alpha-Gal fluorescence, pH 4.5;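 note: 0% = full activity with enzyme and -100% = basal without enzyme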
GAA glycogen: inhibitors or activators of human alpha-glucosidase glycogen cleavage; P10253; recombinant GAA, glycogen substrate, Amplex Red glucose oxidase fluorescence; Potency, µM (doses to about 76.4 µM), inactives show at the highest dose activity change, negative = inhibition, most hits filed as inhibitors; actives 0.38% (n = 300,000); AID 2100;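 note: potency is the fitted concentration of half-maximal effect; 0% = full enzyme reaction and -100% = no-enzyme basal signal; the screen sought inhibitors and activators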
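Recombinant human alpha-glucosidase (4 nM final) hydrolysed bovine liver glycogen (30 ug) for 40 min at 37 C in pH 5.0 citrate/phosphate with 0.01% Tween-20. Released glucose detected by glucose oxidase/Amplex Red, Ex 573/Em 610 nm. Compounds up to 77 uM; AC50 from Hill fits.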
GAA inhib: alpha-glucosidase (human) inhibition; P10253; purified human GAA, 4-MU-alpha-glucoside fluorescence; Potency, µM (highest dose often 76.9 µM), for the others: top-dose activity change, negative = inhibition, hits mostly inhibitors; actives 0.005% (n = 200,000); AID 1466;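 note: potency is the fitted concentration of half-maximal effect; plate controls were uninhibited enzyme wells for no effect and no-enzyme background for full effect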
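Fluorescence at Ex 365/Em 440 nm from 4-methylumbelliferone reported enzyme activity after 20 min at room temperature. Reactions used 4 nM enzyme and 400 uM substrate at pH 5.0; curves fitted with the Hill equation.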
aGlu spleen mod: lysosomal alpha-glucosidase (human) modulation; P10253; human spleen homogenate, 4-MU-alpha-glucoside fluorescence; Potency, µM (titrated, usually from 79.9 µM), for the others: top-dose activity change, negative = inhibition, usual class: inhibitors; actives 0.006% (n = 240,000);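 note: potency is the fitted concentration of half-maximal effect; 0% = enzyme with vehicle and -100% = no enzyme basal signal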
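Human spleen homogenate (1 ug) incubated with compounds and 1 mM 4-methylumbelliferyl-alpha-D-glucopyranoside in pH 5.0 citrate/phosphate buffer, 37 C, 40 min. Stopped at pH 10; 4-MU fluorescence (Ex 365/Em 440 nm); AC50 by Hill fit.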
aGal spleen mod: inhibits or activates alpha-galactosidase in human spleen homogenate; P06280; human spleen homogenate, 4MU-alpha-Gal fluorescence, 40 min; Potency, µM (titrated, usually from 80 µM), for the others: top-dose activity change, negative = inhibition, most hits filed as inhibitors; actives 0.008% (n = 240,000);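 note: potency is the fitted concentration of half-maximal effect; 0% = enzyme with vehicle and -100% = no enzyme basal signal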
Target sequence (P06280 32-429 limits assumed): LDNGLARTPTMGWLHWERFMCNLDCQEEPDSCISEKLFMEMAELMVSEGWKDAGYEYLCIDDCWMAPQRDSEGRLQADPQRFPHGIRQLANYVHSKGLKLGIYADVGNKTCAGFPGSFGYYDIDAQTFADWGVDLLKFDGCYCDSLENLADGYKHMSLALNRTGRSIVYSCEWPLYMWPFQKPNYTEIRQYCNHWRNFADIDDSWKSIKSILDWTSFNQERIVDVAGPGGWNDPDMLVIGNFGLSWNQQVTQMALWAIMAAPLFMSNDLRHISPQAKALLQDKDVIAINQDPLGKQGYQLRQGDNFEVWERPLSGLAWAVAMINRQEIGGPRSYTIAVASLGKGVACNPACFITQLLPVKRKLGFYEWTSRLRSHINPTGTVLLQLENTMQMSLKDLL
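Spleen homogenate 1 ug + cpd (titration) + 4-MU-alpha-D-galactopyranoside 1 mM; 37C 40 min; 50 mM citrate/phosphate pH 5.0, 0.01% Tween-20; stop pH 10; fluorescence 365/440; AC50 via Hill.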
N370S GC mod: N370S glucocerebrosidase modulation, Gaucher chaperone candidate; Potency, µM (top dose mostly 59.4 µM), without a hit: at the highest dose activity change, negative = inhibition, actives largely listed as inhibitors; P04062; N370S GC spleen homogenate, 4MU-glucoside fluorescence; actives 0.092% (n = 330,000);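 note: potency is the fitted concentration of half-maximal effect; 0% = full enzyme activity and -100% = no enzyme basal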
* hit, by the source's call; ? = inconclusive; / = not tested or not shown; ! = a repeat was not active; [ ] = dose if it differs, or a comment. Calls come from the whole dose curve; as a rule, active = well fitted curve in the direction sought with a large enough effect; inconclusive = small, poorly fitted or top-dose-only effect, or another doubt; inactive = no such curve, though single readings can be large; an effect the other way counts as inactive or inconclusive.

SMILES	GLA inh pH 4.5	GAA glycogen	GAA inhib	aGlu spleen mod	aGal spleen mod	N370S GC mod
CC(=O)Nc1ccc2c(c1)OCO2	0	-14%	-2%	10%	7%	-8%
CCCc1cc(=O)[nH]c(Nc2ccc(O)cc2)n1	0	28µM*	-24%	-2%	5%	-12%
Cc1sc2nc(CN3CCN(c4ccc(O)cc4)CC3)[nH]c(=O)c2c1C	11	16µM*	/	3%	-4%	0%
O=C(O)c1ccc(Nc2nc(-c3ccc([N+](=O)[O-])cc3)nc3ccccc23)cc1	/	-9%	/	/	/	-6%
CCOc1ccc(OCCC(=O)OCC(=O)Nc2cc(C)nn2-c2ccccc2)cc1	/	/	/	/	/	-7%
COc1ccc(N2CCN(CC(=O)NC(=O)NCc3ccco3)CC2)cc1	-11	-2%	2%	-3%	-6%	5%
CC(C)c1nc(C(=O)N2CCc3c([nH]c4ccccc34)C2c2ccccn2)cs1 (stereo unspecified)	-18	-21%	?	4%	-17%	-28%
Cn1c(=O)c2c(nc(N/N=C/c3cccs3)n2C)n(C)c1=O	-3	?	-10%	-8%	-8%	-3%
CC(=O)Nc1ccc(S(=O)(=O)Nc2nc3ccccc3nc2Nc2ccc(O)cc2)cc1	-6	18µM*	/	4%	6%	-24%
CN1CCN(C(=O)Nc2cccc(Cl)c2)c2cccnc21	/	4.5µM*	/	/	/	/
CCC(=Nc1ccccc1OC)C1=C(O)CC(c2ccccc2)CC1=O (stereo unspecified)	-13	-1%	2%	1%	-3%	-5%
Cc1cc(NC(=O)c2c(F)cccc2Cl)no1	4	4%	-4%	-6%	0%	12%
C#CCOCCOCCOCCNc1nc(N2CCN(C(=O)CCCCCCCCCCNC(=O)[C@H](CCCCN)n3cc(C[C@@H](C)CC)nn3)CC2)nc(N2CCN(C(=O)CCCCCCCCCCNC(=O)[C@@H]([C@H](C)O)n3cc(C)nn3)CC2)n1	/	/	/	/	/	11µM*
Cc1ccc(C)c(-c2nn(-c3cc(N4CCN(CCO)CC4)ccc3[N+](=O)[O-])c(=O)c3ccccc23)c1	-4	-3%	7%	-2%	1%	16µM*
Fc1ccc(Nc2nc(-c3ccoc3)nc3ccccc23)cc1	/	/	/	5%	4%	16µM*
CCOC(=O)N1CCN(C(=O)Nc2sc3nc4n(c(=O)c3c2C)CCC(C)CC4)CC1 (stereo unspecified)	-9	32µM*	-10%	-4%	5%	4%
O=C(NCCN1CCOCC1)c1ccc2c(c1)N(Cc1ccccc1F)C(=O)c1ccccc1S2	-15	0%	-4%	-12%	-4%	10µM*
O=C(Nc1ccc(N2CCOCC2)c2nonc12)C1CCCC1	5	7%	0%	-1%	-2%	1%
COc1ccc(OCCn2cc(/C(N)=N/O)c3ccccc32)cc1	1	12µM*	?	-5%	9%	-15%
O=C(NNc1cc(N2CCOCC2)nc(N2CCOCC2)n1)c1ccc(Cl)c(Cl)c1	-14	-6%	-13%	-10%	0%	10%
CO[C@H]1C=CO[C@@]2(C)Oc3c(C)c(O)c4c(O)c(c5c(nc6cc(C)ccn65)c4c3C2=O)NC(=O)C(C)=CC=C[C@H](C)[C@H](O)[C@@H](C)[C@@H](O)[C@@H](C)[C@H](OC(C)=O)[C@@H]1C	-15	20µM*	4%[15.4 µM]	-2%	4%	-14%
COc1cccc2c1cc1c(=O)n(CC(=O)N3CCN(c4ccc(F)cc4)CC3)nc(C)n12	/	13%[76.3 µM]	/	/	/	/
COc1ccc(-n2cc(CNCCc3ncc(C)[nH]3)c(-c3ccccc3Cl)n2)cc1	4	7.1µM*	-3%	-2%	0%	-4%
O=C1Nc2ccccc2N(O)N1c1ccc(Cl)cc1	3	5%	13%	-2%	-4%	-9%
Cc1cccc(-c2nc(Nc3ccc(N4CCOCC4)cc3)c3ccccc3n2)c1	-8	-5%	-11%	-3%	-3%	2.8µM*
SMILES	GLA inh pH 4.5	GAA glycogen	GAA inhib	aGlu spleen mod	aGal spleen mod	N370S GC mod
COc1cc(SC)ccc1C(=O)N1CCN(c2ccccc2)CC1	0	-12%	13%	-3%	4%	-3%
Cc1cc(Nc2ccccc2)n(CCOC(=O)COc2ccccc2)n1	-6	32µM*	?	-4%	2%	5%
COc1cccc(C(=O)Nc2ccc3nc(N4CCOCC4)cc(C)c3c2)c1	-9	-3%	-6%	8%	6%	10µM*
Cc1nc(SCc2ccc(F)cc2)n[nH]1	/	4%	/	/	/	-13%
Cc1ccc(N(CC(=O)Nc2ccc(F)c(Cl)c2)S(=O)(=O)c2c(C)noc2C)cc1	1	-7%	-9%	-7%	-1%	7%
CCS(=O)(=O)N1Cc2ccccc2CC1C(=O)Nc1ccc(OC)cc1 (stereo unspecified)	4	?	1%	1%	-3%	-3%
OCCNc1nc(Nc2ccccc2)nc2ccccc12	-1	1%	-6%	-1%	4%	6%
COc1cccc(N2CCN(C(=O)c3ccc(CS(=O)c4ccccc4Cl)o3)CC2)c1 (stereo unspecified)	/	-1%[76.3 µM]	/	/	/	-1%
CC(=O)c1ccc(N2CCN(c3ccc(C(N)=O)cc3[N+](=O)[O-])CC2)cc1	-2	-3%	6%	4%	13%	-16%
O=C(O)CCCN=C1CCCc2ccccc2N1	2	0%	-1%	-5%	-5%	?
O=c1[nH]cc(O)c(=O)[nH]1	2	5µM*	-1%	5%	4%	-1%
COc1ccc(/C=N/NC(=O)C(=O)NCC2CCCO2)cc1 (stereo unspecified)	12	-5%	-3%	-5%	2%	1%
COc1ccc2c(/C=N/NS(=O)(=O)c3ccc(C)cc3)c[nH]c2c1	-1	8.9µM*	/	3%	11%	15%
CCN(CC(=O)Nc1ccc(NC(C)=O)cc1)C(=O)c1cn(-c2ccccc2)nc1-c1cccs1	/	/	/	/	/	-5%
O=C(CSc1ccccc1)NC(=O)NCc1ccccc1	-4	4%	/	6%	13%	18%
O=C(O)CCSc1ccc2ccccc2n1	-1	-5%	-13%	-1%	-8%	-16%
CCC(=O)Nc1cccc(C(=O)N(Cc2ccccc2)Cc2ccccc2)c1	/	-3%[76.3 µM]	/	/	/	7.1µM*
O=C(CCc1ccc(O)cc1)c1c(O)cc(O)cc1O	-14	31µM*	/	0%	-1%	18µM*!
CC(=O)c1cc2cc(O)ccc2o1	?	-1%	?	?	?	?
O=C(CN1CCN(c2ccc(O)cc2)CC1)N1CCc2ccccc21	/	5µM*	/	/	/	-10%
O=C(CSc1ccccn1)Nc1cccc([N+](=O)[O-])c1	2	8%	-6%	7%	6%	-5%
CC(=C/c1ccccc1)/C=N/n1c(-c2ccco2)n[nH]c1=S	-13	25µM*	-15%	-1%	-4%	21%
